The record followed here is PubChem BioAssay (NCI).

Where “and” joins values, the source holds several entries; their conditions need not be identical. Equal values may be shown once. This is part of a sample that, as a whole, favours compounds with a hit. Of some 83,000 tested, about 20% had one in any assay.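 Cell lines were cultured in 96-well plates, exposed to a single compound concentration, and assessed for percent growth 48 hours later.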 A number with no mark means an inactive call. Calls of active or inactive are those of the source. The calls were made as follows: active = growth percent below 10; inactive = the rest.

The test system of the assay is MDA-MB-468 breast. The experiment in a line: NCI-60 one-dose screen, 48 h (100 = growth as untreated, 0 = no growth, -100 = all killed). The conditions noted are these: 10 µM unless noted.
Turning to `COc1cc(NC(=O)c2cc(O)c(C/C=C(\C)CCC=C(C)C)c(O)c2)cc2c1O[C@]1(C)CC[C@@H](O)C(C)(C)[C@H]1C2`, the growth was 21.9%.
Under `O=C1COCCN1c1ccc(NCc2cn(Cc3ccccc3)c3ccccc23)cc1` stands -76% (active); under `O=C(Nc1nc(-c2ccccc2)cs1)c1cc(-c2ccc(Br)cc2)nc2ccccc12`, 35.2%; under `COc1ccc(-c2cc(/C=C/C(=O)c3ccc(N)cc3)[nH]n2)cc1`, 4.1% (active).
Turning to `CCCCC1CCCCN1C(=O)OCC` (centres undefined), the growth was 114%.
`COC1=C(C)C(=O)N2[C@@H]1[C@H](c1ccccc1)OC21C=CC(=O)C=C1`: the growth is -20.4% (active).
The result for `N#CSCc1ccc(Cl)c(CSC#N)c1` reads 51.5%; that for `Cc1ccc(C)c2c1sc1nc(N3CCOCC3)c(C#N)c(=O)n12`, 86.9%; that for `O=[N+]([O-])c1ccc(Oc2ccccc2Cl)c([N+](=O)[O-])c1`, 64.2%.
For the molecule `Nc1nc(Nc2ccccc2SSc2ccccc2Nc2nc(N)nc(-c3ccccc3)n2)nc(-c2ccccc2)n1`, the growth is 102%.
In the case of `Cc1cc(SCc2ccc(Cl)cc2Cl)nc(SCc2ccc(Cl)cc2Cl)n1`, the growth was 104%.
In the case of `Cc1cc(-c2cc(OC(=O)c3ccccc3)ccc2Cl)cc2nnc(Nc3ccc(OCCN4CCCC4)cc3)nc12`, the growth was 84.3%.
In the case of `FC(F)(F)c1nn[nH]n1`, the growth was 99%.
Under `COc1cc2cc(Oc3ccc(NC(=O)Nc4ccc(Cl)c(Cl)c4)cc3)c(C)nc2cc1OCCN1CCOCC1` stands 33.9%; under `NC(=S)N/N=C/c1ccc(OCc2ccccc2)cc1`, 47.3%; under `CC(C)C1CCC(C)C(C2(C#N)C(N)=NC(N)=C2C#N)C1=O` (centres undefined), 107%.
The result for `C/C(=N/N=C(N)N)c1ccc(Cl)cc1` reads 95.7%; that for `COc1ccc(C2CC(n3nnnc3-c3ccccc3)=NN2)cc1` (centres undefined), 64.5%.
In the case of `BrC(Br)(Br)c1cnc2ccccc2n1`, the growth is -24.8% (active).
With `CCCCCc1ccc(S(=O)(=O)Nc2cccc(-c3csc(NC(=O)CCCCCN4CCN(C)CC4)n3)c2)cc1`, the growth was 79%.
Turning to `O=C(NCCOCCOCCOCCNC(=O)c1cc2c(o1)C(=O)c1ccccc1C2=O)NC12CC3CC(CC(C3)C1)C2`, the growth was -33.8% (active).
Take `COc1ccc(C2=NN(/C=C3\SC(=O)NC3=Nc3ccc(F)cc3)C(c3ccc(F)cc3)C2)cc1` (centres undefined): the growth was 101%.
Under `COc1cccc(-c2cn3nc(-c4cn(C)c5ccccc45)sc3n2)c1` stands 103%.
For the molecule `CN(C)CCNc1cc(-c2ccccc2)nc2ccccc12`, the growth was -33.3% (active).
For the molecule `Cc1c(-c2cnc3ccc(Cl)cc3c2C(=O)O)nnn1-c1ccc(Cl)cc1`, the growth was 110%.
The result for `O=C(/C=C/c1cccc(Br)c1)c1cccc(OCCCCOc2cccc(C(=O)/C=C/c3cccc(Br)c3)c2)c1` reads 102%; that for `O=C(Nc1cccc(-n2cc(-c3ccncc3)c(-c3ccc(O)c(Cl)c3)n2)c1)c1ccc(N2CCOCC2)c(C(F)(F)F)c1`, 65.9%.
On to `O=C(Cc1cccc(OC(F)(F)F)c1)Nc1ccc(CCCCc2nnc(NC(=O)Cc3ccccn3)s2)nn1`, for which the growth was 52.3%.
On to `C/C(Cc1ccc(Cl)cc1)=C(\c1ccc(OCCN2CCCCCC2)cc1)c1ccc(OC(=O)c2ccccc2)cc1`, for which the growth is 48.1%.
On to `O=C(CN1CCN(c2cc(=O)n(-c3ccccc3)c3ccccc23)CC1)Nc1ccc([N+](=O)[O-])cc1`, for which the growth was 62.1%.
Take `CCN(CC)c1ccc(C(=O)c2ccccc2)cc1`: the growth was 105%.
`COc1ccc2c(O)c(/C=C3\N=Nc4ccccc43)oc2c1C[C@@H]1CCNC[C@H]1F`: the growth was 74.4%.
As to `COc1ccc2oc3cc(NCCN(C)C)ccc3c(=O)c2c1`, the growth is 103% and 88.7%.
As to `CCN(CC)c1ccc2c(c1)Oc1nc(N)c(C#N)c(N)c1C2Sc1ccc(OC)cc1` (centres undefined), the growth was -35.3% (active).
The result for `NC1(N2SC(S)=C3CCCC=C32)CCCCC1` reads 99.9%.
With `NC(=O)c1cccc(-n2ccc3cc(NC(=O)Nc4ccc(N5CCOCC5)c(C(F)(F)F)c4)ccc32)n1`, the growth is 0.818% (active).
Under `COC(=O)c1ccc2[nH]c(O)c(C(=Nc3ccc(N(C)C(=O)CN4CCN(C)CC4)cc3)c3ccc([N+](=O)[O-])cc3)c2c1` stands 85.9%; under `CC1=C(CCCOC(=O)NCCCl)C2=C(C)C3(CC3)[C@@](C)(O)C(=O)C2=C1`, -55% (active); under `CCOC(=O)c1c2c(n3cccc(F)c13)C(=O)c1ncccc1C2=O`, 39.6%.
